Reference: ChEMBL document CHEMBL1157539, “Thousands of chemical starting points for antimalarial lead identification” (Nature, 2010)

Legend:
Type in all cases: functional
Plasmodium falciparum [1] = test: GSK_TCMDC: Inhibition of Plasmodium falciparum 3D7 in whole red blood cells, using parasite LDH activity as an index of growth. Test compounds present at 2uM
Plasmodium falciparum [2] = test: GSK_TCMDC: Inhibition of Plasmodium falciparum Dd2 in whole red blood cells, using parasite LDH activity as an index of growth. Test compounds present at 2uM
HepG2 = test: GSK_TCMDC: Percent inhibition of human HepG2 cell line. Test compounds present at 10uM.

| Compound | Inhibition (Plasmodium falciparum [1]) | Inhibition (Plasmodium falciparum [2]) | Inhibition (HepG2) |
| --- | --- | --- | --- |
| Cc1cc(Nc2cccc(C(F)(F)F)c2)nc2ccc(NC(=O)c3ccc(=O)[nH]c3)cc12 | 100% | 60% | 21% |
| OCC(c1ccccc1)n1c(COc2ccc(Cl)cc2)nc2c(OCCCN3CCCCC3)cccc21 (configuration not stated) | 90% | 68% | 6% |
| CCC(C)NS(=O)(=O)c1ccc2nc(Nc3cccc(SC)c3)n(C(C)C(C)C)c2c1 (configuration not stated) | 94% | 70% | 0% |
| CCCCCCn1c(Sc2ccc(C#N)c([N+](=O)[O-])c2)nnc1-c1ccc(OC)cc1 | 95% | 51% | 19% |
| COc1ccc(-c2cccc(NC(=O)c3ccc(Cl)cc3)c2)cc1CN1CCC(O)CC1.O=C(O)C(F)(F)F | 100% | 43% | 51% |
| O=C(O)C(F)(F)F.O=S(=O)(NC1CCN(c2ccnc3cc(Cl)ccc23)C1)c1ccc(F)cc1 (configuration not stated) | 98% | 88% | 3% |
| O=C(NC1CC1)c1ccc(N2CCOc3ccc(Cl)cc32)s1 | 94% | 73% | 8% |
| Cc1ccc(C(=O)Nc2cc(S(=O)(=O)N3CCCC3)ccc2OCC(F)(F)F)cc1 | 93% | 3% | 0% |
| O=C(O)C(F)(F)F.O=C1CCCN1CCCNCc1cccc(-c2cccc(-c3nc4cc(F)ccc4[nH]3)c2)c1 | 100% | 69% | 6% |
| O=C(NC1CC1)c1cnc(N2CCC(OCc3ccccc3)CC2)c(Cl)c1.O=C(O)C(F)(F)F | 90% | 71% | 0% |
| CCCCCC(C)N/C(=N/c1ccccc1Br)Nc1ccc(C#N)cc1O (configuration not stated) | 98% | 95% | 2% |
| Cl.O=C(Nc1ccc(Cl)c(Cl)c1)N1CCc2ccc(OCCCN3CCCCC3)cc2CC1 | 92% | 0% | 27% |
| Clc1ccc(CNc2ccnc(NCc3cccnc3N3CCCC3)n2)c(Cl)c1 | 85% | 53% | 37% |
| CCc1cn2c3c(cc(C(=O)N[C@@H](Cc4ccccc4)[C@H](O)CNC4CCCCC4)cc13)N(CC)S(=O)(=O)CC2.O=CO | 98% | 98% | 8% |
| COC(=O)c1cc(/C(C)=N/Nc2nc3ccccc3[nH]2)ccc1O | 100% | 75% | 9% |
| CN(C)CC1c2[nH]c3ccccc3c2CCN1C(=O)Nc1ccc(Cl)c(Cl)c1.Cl (configuration not stated) | 90% | 32% | 99% |
| CN1CCN(c2ccnc3ccc(NC(=O)Nc4cccc5c(C#N)cccc45)cc23)CC1 | 91% | 40% | 0% |
| N#Cc1ccccc1C1CCN(C2CCC(Nc3cc(-c4cccnc4)ccn3)CC2)CC1 (configuration not stated) | 100% | 78% | 38% |
| CCOC(=O)c1ccc(NC(=O)Nc2cccc(-c3cccc(-c4nc5cccc(C)c5[nH]4)c3)c2)cc1 | 100% | 99% | 37% |
| O=C(N[C@H]1CCN(Cc2ccc(OCCCN3CCCCC3)cc2)C1)c1cc(Cl)cc(Cl)c1 | 99% | 35% | 13% |
| Cc1cc(Cl)ccc1NC(=O)NCCCCCN1CCC(c2c[nH]c3ccccc23)CC1 | 91% | 8% | 59% |
| FC(F)(F)c1ccc2[nH]c(-c3ccc(-c4cccc(CNCCN5CCNCC5)c4)cc3)nc2c1.O=C(O)C(F)(F)F | 92% | 2% | 13% |
| COc1ccc2[nH]c(C)cc(=NN=Cc3ccccc3)c2c1 | 80% | 6% | 4% |
| O=C(NC1CC1)C1CCN(Cc2cc3ccccc3n2Cc2ccc(Cl)cc2)CC1 | 95% | 96% | 16% |
| CC(C)C[C@@H](C(=O)N[C@H](C(=O)Nc1nccs1)C(C)(C)C)[C@H](CCC(F)(F)F)N(O)C=O | 97% | 71% | 11% |
| CCCNC[C@@H](O)[C@H](Cc1ccccc1)NC(=O)c1cc2c3c(c1)c(CC)cn3CCS(=O)(=O)N2C | 97% | 98% | 0% |
| COC(=O)c1ccc2nc(-c3cc(-c4cccc(-c5ccccc5)c4)cnc3N)[nH]c2c1 | 100% | 61% | 25% |
| Cc1[nH]c(C)c(-c2ccc(CCc3ccc(F)cc3F)cc2)c(=O)c1Br | 97% | 98% | 0% |
| O=C(COc1ccccc1Cc1ccccc1)Nc1cc(Cl)ccc1-n1cncn1 | 92% | 93% | 5% |
